The source of these data is PubChem BioAssay (NCI).

Experiment [1] in a line: NCI Yeast Anticancer Drug Screen. Data for the rad50 strain (AID 155).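 Further: 0% = growth of vehicle-only cultures of the same strain.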 The note with it: S. cerevisiae rad50 strain growth inhibition, active compounds read high. In short, it runs like this:
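Cells are treated with compound, grown, and their growth is then scored against vehicle-only cultures of the same repair-deficient yeast strain.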

Experiment [2] in a line: NCI Yeast Anticancer Drug Screen. Data for the mec2-1 strain (AID 157). The note with it: S. cerevisiae mec2-1 strain, active compounds read high. In short, it runs like this: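 Growth inhibition is read against vehicle-treated controls after compound exposure of the mec2-1 yeast strain, which is defective in DNA damage repair or cell cycle control.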
Experiment [3] in a line: NCI Yeast Anticancer Drug Screen. Data for the sgs1 mgt1 strain (AID 161).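 Further: 0% = growth of cultures given vehicle only.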 The note with it: S. cerevisiae sgs1 mgt1 strain, active compounds read high. In short, it runs like this: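 Percent growth inhibition was derived by comparing compound-exposed mutant yeast with vehicle-exposed cultures. The strain carries alterations in DNA damage repair.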
Experiment [4] in a line: NCI Yeast Anticancer Drug Screen. Data for the cln2 rad14 strain (AID 165).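 Further: 0% = growth equal to vehicle treated cultures.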 The note with it: S. cerevisiae cln2 rad14 strain, active compounds read high. In short, it runs like this:
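Growth inhibition, relative to vehicle-treated controls, is the read-out. The test organism is a yeast strain with defined genetic alterations, cln2 rad14.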

The nature of experiment [5]: NCI Yeast Anticancer Drug Screen. Data for the bub3 strain (AID 167). Conditions: S. cerevisiae bub3 mutant strain, active compounds read high. The method, boiled down:
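Part of a panel of yeast mutants defective in DNA damage repair or cell cycle regulation. Each strain is grown with compound, and inhibition is calculated relative to solvent-treated cultures.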

Experiment [6] can be described thus: NCI Yeast Anticancer Drug Screen. Data for the mlh1 rad18 strain (AID 175). Conditions: S. cerevisiae mlh1 rad18 strain growth inhibition, active compounds read high. In short, it runs like this:
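Cells of a genetically altered yeast strain, deficient in DNA damage repair, were treated with compound. Their growth was then compared with that of vehicle-treated cultures to give inhibition.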

Where [7] appears, read: at 5.0 µM (retest, dose inferred, filed as 0.5).
[8] abbreviates: at 50.0 µM (retest, dose inferred, filed as 5.0).

This is part of a sample that, as a whole, favours compounds with a hit. Of some 79,000 tested, about 15% had one in any assay. A number with no mark means an inactive call. The source made the active and inactive calls. No stated cut-off is given here; in the data, active means growth inhibition above about 70%; inactive means the rest.

Consider `Clc1nc(Cl)nc(Nc2ccccc2Cl)n1`, for which the growth inhibition in experiment [1] (setting [7]) is 67%; in experiment [1] (setting [8]), 96% (active); in experiment [1] (at 50.0 µM), 99% (active); in experiment [2] (setting [7]), 40%; in experiment [2] (setting [8]), 97% (active); in experiment [2] (at 50.0 µM), 96.7% (active). Also, the growth inhibition is 53% in experiment [3] (setting [7]); 98% (active) in experiment [3] (setting [8]); 98.9% (active) in experiment [3] (at 50.0 µM); 21% in experiment [4] (setting [7]); 97% (active) in experiment [4] (setting [8]); 95.8% (active) in experiment [4] (at 50.0 µM). Besides, the growth inhibition was 82% (active) in experiment [5] (setting [7]); 99% (active) in experiment [5] (setting [8]); 98.6% (active) in experiment [5] (at 50.0 µM); 24% in experiment [6] (setting [7]); 95% (active) in experiment [6] (setting [8]); 97.2% (active) in experiment [6] (at 50.0 µM).

With `C/C(CC(=O)Nc1ccc([N+](=O)[O-])cc1)=N\Nc1ccc([N+](=O)[O-])cc1[N+](=O)[O-]`, the growth inhibition in experiment [1] (setting [7]) was 76% (active); in experiment [1] (setting [8]), 45%; in experiment [1] (at 50.0 µM), 72% (active); in experiment [2] (setting [7]), 48%; in experiment [2] (setting [8]), 47%; in experiment [2] (at 50.0 µM) it was 15.9%. Besides, the growth inhibition in experiment [3] (setting [7]) was 48%; in experiment [3] (setting [8]), 40%; in experiment [3] (at 50.0 µM), 7.6%; in experiment [4] (setting [7]), 33%; in experiment [4] (setting [8]) it was 53%; in experiment [4] (at 50.0 µM), -33.9%. Further, the growth inhibition in experiment [5] (setting [7]) was 17%; in experiment [5] (setting [8]), 34%; in experiment [5] (at 50.0 µM), 32.5%; in experiment [6] (setting [7]) it was 67%; in experiment [6] (setting [8]), 36%; in experiment [6] (at 50.0 µM), 61.9%.

Turning to `C[C@]12CC[C@H]3[C@@H](CCC4=CC(=O)CC[C@@H]43)[C@@H]1CC[C@@H]2OC(=O)N(CCCl)N=O`, the growth inhibition in experiment [1] (setting [7]) is 44%; in experiment [1] (setting [8]), 95% (active); in experiment [1] (at 50.0 µM) it was 84.8% (active); in experiment [2] (setting [7]), 43%; in experiment [2] (setting [8]), 97% (active); in experiment [2] (at 50.0 µM), 85.3% (active). The growth inhibition in experiment [3] (setting [7]) was 67%; in experiment [3] (setting [8]) it was 97% (active); in experiment [3] (at 50.0 µM), 83.2% (active); in experiment [4] (setting [7]), 68%; in experiment [4] (setting [8]), 96% (active); in experiment [4] (at 50.0 µM) it was 79% (active). Moreover, the growth inhibition in experiment [5] (setting [7]) was 72% (active); in experiment [5] (setting [8]), 96% (active); in experiment [5] (at 50.0 µM), 85.7% (active); in experiment [6] (setting [7]) it was 39%; in experiment [6] (setting [8]), 94% (active); in experiment [6] (at 50.0 µM), 85% (active).

`S=C1NCCN1`: the growth inhibition in experiment [1] (setting [7]) is 1%; in experiment [1] (setting [8]) it was 65%; in experiment [1] (at 50.0 µM), 12.2%; in experiment [2] (setting [7]) it was -4%; in experiment [2] (setting [8]) it was 15%; in experiment [2] (at 50.0 µM), 14.7%. For the same compound, the growth inhibition in experiment [3] (setting [7]) was 0%; in experiment [3] (setting [8]), 35%; in experiment [3] (at 50.0 µM) it was -17.6%; in experiment [4] (setting [7]) it was 5%; in experiment [4] (setting [8]), 14%; in experiment [4] (at 50.0 µM), 38.5%. Moreover, the growth inhibition is -1% in experiment [5] (setting [7]); 21% in experiment [5] (setting [8]); -2.65% in experiment [5] (at 50.0 µM); 2% in experiment [6] (setting [7]); 51% in experiment [6] (setting [8]); 4.95% in experiment [6] (at 50.0 µM).

In the case of `CC12CCC3C(CC=C4CC(SC(=N)N)CCC43C)C1CCC2=O` (stereo not given), the growth inhibition was 0% in experiment [1] (setting [7]); 33% in experiment [1] (setting [8]); 67.3% in experiment [1] (at 50.0 µM); 5% in experiment [2] (setting [7]); 51% in experiment [2] (setting [8]); 48.3% in experiment [2] (at 50.0 µM). Also, the growth inhibition in experiment [3] (setting [7]) was 21%; in experiment [3] (setting [8]), 72% (active); in experiment [3] (at 50.0 µM) it was 75.5% (active); in experiment [4] (setting [7]) it was 9%; in experiment [4] (setting [8]), 19%; in experiment [4] (at 50.0 µM), 59.7%. The growth inhibition is 11% in experiment [5] (setting [7]); 50% in experiment [5] (setting [8]); 66.8% in experiment [5] (at 50.0 µM); 8% in experiment [6] (setting [7]); 31% in experiment [6] (setting [8]); 59.6% in experiment [6] (at 50.0 µM).

As for `CCc1c[c]([Hg][Cl])c(CC)c(CC)c1CC`, the growth inhibition was 5% in experiment [1] (setting [7]); 99% (active) in experiment [1] (setting [8]); 99.4% (active) in experiment [1] (at 50.0 µM); 68% in experiment [2] (setting [7]); 99% (active) in experiment [2] (setting [8]); 99.7% (active) in experiment [2] (at 50.0 µM). Further, the growth inhibition in experiment [3] (setting [7]) was 40%; in experiment [3] (setting [8]), 100% (active); in experiment [3] (at 50.0 µM) it was 99.7% (active); in experiment [4] (setting [7]) it was 2%; in experiment [4] (setting [8]) it was 90% (active); in experiment [4] (at 50.0 µM), 23.7%. Besides, the growth inhibition in experiment [5] (setting [7]) was 7%; in experiment [5] (setting [8]) it was 99% (active); in experiment [5] (at 50.0 µM) it was 16.1%; in experiment [6] (setting [7]), 35%; in experiment [6] (setting [8]), 99% (active); in experiment [6] (at 50.0 µM), 98.6% (active).

For the compound `O=[N+]([O-])c1ccc(NP(=S)(Nc2ccc([N+](=O)[O-])cc2)c2ccccc2)cc1`, the growth inhibition in experiment [1] (setting [7]) is 28%; in experiment [1] (setting [8]), 91% (active); in experiment [1] (at 50.0 µM) it was 93% (active); in experiment [2] (setting [7]), 38%; in experiment [2] (setting [8]), 94% (active); in experiment [2] (at 50.0 µM) it was 95.6% (active). Besides, the growth inhibition is 6% in experiment [3] (setting [7]); 89% (active) in experiment [3] (setting [8]); 91.5% (active) in experiment [3] (at 50.0 µM); 56% in experiment [4] (setting [7]); 88% (active) in experiment [4] (setting [8]); 90.8% (active) in experiment [4] (at 50.0 µM). Also, the growth inhibition in experiment [5] (setting [7]) is 64%; in experiment [5] (setting [8]), 90% (active); in experiment [5] (at 50.0 µM), 95% (active); in experiment [6] (setting [7]), 68%; in experiment [6] (setting [8]) it was 77% (active); in experiment [6] (at 50.0 µM) it was 94.3% (active).

Take `CC(=O)[O][Hg][c]1ccc(N)[c]([Hg][O]C(C)=O)c1`: the growth inhibition is 99% (active) in experiment [1] (setting [7]); 98% (active) in experiment [1] (setting [8]); 99.5% (active) in experiment [1] (at 50.0 µM); 99% (active) in experiment [2] (setting [7]); 99% (active) in experiment [2] (setting [8]); 99.5% (active) in experiment [2] (at 50.0 µM). The growth inhibition is 99% (active) in experiment [3] (setting [7]); 99% (active) in experiment [3] (setting [8]); 99.5% (active) in experiment [3] (at 50.0 µM); 99% (active) in experiment [4] (setting [7]); 98% (active) in experiment [4] (setting [8]); 98.7% (active) in experiment [4] (at 50.0 µM). For the same compound, the growth inhibition was 99% (active) in experiment [5] (setting [7]); 99% (active) in experiment [5] (setting [8]); 99.2% (active) in experiment [5] (at 50.0 µM); 99% (active) in experiment [6] (setting [7]); 99% (active) in experiment [6] (setting [8]); 99.1% (active) in experiment [6] (at 50.0 µM).

Turning to `COc1ccc(NN=O)nc1`, the growth inhibition in experiment [1] (setting [7]) is 21%; in experiment [1] (setting [8]), 16%; in experiment [1] (at 50.0 µM), 31.9%; in experiment [2] (setting [7]), 8%; in experiment [2] (setting [8]), 17%; in experiment [2] (at 50.0 µM), -2.2%. Moreover, the growth inhibition in experiment [3] (setting [7]) is 18%; in experiment [3] (setting [8]), 23%; in experiment [3] (at 50.0 µM) it was -20.9%; in experiment [4] (setting [7]), 7%; in experiment [4] (setting [8]), 24%; in experiment [4] (at 50.0 µM), -18.6%. Further, the growth inhibition is 20% in experiment [5] (setting [7]); 22% in experiment [5] (setting [8]); -22.4% in experiment [5] (at 50.0 µM); 20% in experiment [6] (setting [7]); 29% in experiment [6] (setting [8]); 3.95% in experiment [6] (at 50.0 µM).

As to `CC(C)NC1CC2CCCCC2CC1c1ccccc1` (stereo not given), the growth inhibition in experiment [1] (setting [7]) was 1%; in experiment [1] (setting [8]) it was 51%; in experiment [1] (at 50.0 µM), 79.8% (active); in experiment [2] (setting [7]) it was 4%; in experiment [2] (setting [8]) it was 25%; in experiment [2] (at 50.0 µM), 83.3% (active). Also, the growth inhibition in experiment [3] (setting [7]) was 10%; in experiment [3] (setting [8]) it was 68%; in experiment [3] (at 50.0 µM), 90.9% (active); in experiment [4] (setting [7]) it was 3%; in experiment [4] (setting [8]), 57%; in experiment [4] (at 50.0 µM), 82.3% (active). The growth inhibition in experiment [5] (setting [7]) was 17%; in experiment [5] (setting [8]) it was 53%; in experiment [5] (at 50.0 µM) it was 82.4% (active); in experiment [6] (setting [7]) it was 20%; in experiment [6] (setting [8]) it was 74% (active); in experiment [6] (at 50.0 µM) it was 88.8% (active).
